Sampled rows, rich in hits. Any-hit rate of the full collection: about 2.4%.
D2 antag: antagonists of human D2 dopamine receptor; P14416; HEK293 TREx D2 cells, calcium flux, dopamine EC80; inhibition, % at 10 µM; actives 2% (n = 340,000); AID 485344; in the data active = inhibition above about 30%; inactive = below that, where a call was filed
Target sequence (P14416 whole entry, looked up): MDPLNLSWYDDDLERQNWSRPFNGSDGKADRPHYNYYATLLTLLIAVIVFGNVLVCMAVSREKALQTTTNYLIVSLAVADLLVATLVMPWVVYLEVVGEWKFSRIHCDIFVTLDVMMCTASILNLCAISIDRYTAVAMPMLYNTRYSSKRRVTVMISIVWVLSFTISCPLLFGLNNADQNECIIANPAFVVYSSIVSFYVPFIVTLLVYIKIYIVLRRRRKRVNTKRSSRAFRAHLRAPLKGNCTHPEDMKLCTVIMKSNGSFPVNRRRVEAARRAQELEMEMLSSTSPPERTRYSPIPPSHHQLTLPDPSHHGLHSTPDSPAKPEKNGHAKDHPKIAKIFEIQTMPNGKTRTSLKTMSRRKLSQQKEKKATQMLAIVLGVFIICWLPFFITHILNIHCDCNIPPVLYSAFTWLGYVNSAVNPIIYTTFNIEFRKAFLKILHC
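Calcium mobilization kinetics were recorded at 1 s intervals in tetracycline-induced HEK293 T-REx D2 cells, first for 180 s after compound addition and then 180 s after EC80 dopamine.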
D2 ag-1: activates the human D2 dopamine receptor; P14416; HEK293 T-REx D2 cells, calcium flux agonist mode; activation, % at 2 µM; actives 0.53% (n = 340,000); AID 485358;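 active = activation over 3 SD above normal in the single-dose calcium agonist read, cut at about 30% in these data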
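In this primary screen, compounds producing a positive calcium signal within 180 s of addition to tetracycline-induced, force-coupled HEK293 Trex D2 cells are flagged; cells are dye-loaded with a no-wash calcium kit beforehand.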
D2 ag-2: agonists of human D2 dopamine receptor (beta-arrestin). actives 0.084% (n = 360,000). AID 624465. activation, % (concentration not given with the values). P14416. DiscoveRx PathHunter D2 beta-arrestin, luminescence, 90 min; 100% = 57 uM dopamine signal; in the data active = activation above about 40%
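DiscoveRx PathHunter D2 beta-arrestin cells (2,100/well) attached overnight, then compound-stimulated 90 min at 37 C in HBSS/10 mM HEPES/0.1% Tween-20 buffer; beta-galactosidase complementation read by luminescence after 1 h at ambient temperature. Dopamine 57 uM final (EC100) as control.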
D2 PAM-1: positive allosteric modulators of human D2 dopamine receptor; HEK293 T-REx D2, calcium flux, EC20 dopamine potentiation; potentiation, % at 10 µM; actives 0.34% (n = 340,000); P14416;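 active = potentiation over 3 SD above the plate norm, cut at about 30% in these data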
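Potentiation of an EC20 dopamine calcium response is measured in a force-coupled, tetracycline-inducible Hek293 Trex D2 line. Compound-only kinetic reads over 180 s flag agonists before dopamine addition.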
D2 PAM-2: potentiates the human D2 dopamine receptor allosterically; DiscoveRx D2 beta-arrestin cells, luminescence, 90 min; 100% = 57 uM dopamine signal; P14416; potentiation, % (concentration not given with the values); AID 624464; actives 0.23% (n = 360,000); in the data active = potentiation above about 50%
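PathHunter D2 cells, attached overnight at 37 deg C, received compound in DMSO plus dopamine at EC20 (50 nM final) for 90 min at 37 deg C. Beta-arrestin recruitment was read as luminescence after 1 h with detection reagent at ambient temperature.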
Large screens that a line does not name were inactive.

COc1cc2c(-c3ccccc3Cl)nc3c(c(C)nn3-c3ccccc3)c2cc1OC	none (no result: D2 antag, D2 ag-1, D2 ag-2, D2 PAM-2)
Cc1cc(C)c2oc(-c3cccc(NC(=O)c4cc5ccccc5o4)c3)nc2c1	none (no result: D2 antag, D2 ag-2, D2 PAM-2)
Cc1cc(NC(=O)CCC(=O)N(c2ccc(F)cc2)C(C(=O)NC2CCCC2)c2ccc(C)o2)no1 (stereo not given)	none
FC(F)(F)c1cccc(N2CCN(c3nc4ccccc4n4cnnc34)CC2)c1	none (no result: D2 antag, D2 ag-2, D2 PAM-1, D2 PAM-2)
CCCOC(=S)NC(=O)c1sc2ccccc2c1Cl	D2 antag 31
CCOc1ccc(S(=O)(=O)N2CCCCC2)cc1NC(=O)Cc1ccc(OC)cc1	none (no result: D2 antag, D2 ag-1, D2 PAM-1)
CC(=O)N1N=C(c2ccc(C)cc2)OC1c1ccc(C(C)C)cc1 (stereo not given)	none
COc1cc2c(cc1NC(=O)c1ccccc1C)n(C)c(=O)n2C	none (no result: D2 antag, D2 ag-2, D2 PAM-2)
CN(C)S(=O)(=O)c1cccc(C(=O)Nc2ccccc2)c1	D2 antag 47
Cc1ccc(C#N)c(SCCN2CCCCC2)n1	D2 antag 34
Cc1cc(N2CCOCC2)n2nc(C)c(-c3ccc(Cl)cc3)c2n1	D2 antag 33
Cc1ccc(C)c(OCC(O)CN2CCC(Cc3ccccc3)CC2)c1 (stereo not given)	D2 antag 47
CCOc1cc(Cl)c(NC(=O)CC)cc1OCC	D2 antag 70.7
CCN1CCc2nc(N)oc2CC1	none
CCc1ccc(-n2c3nc(=O)[nH]c(=O)c-3cc3c(C)nn(-c4ccccc4)c32)cc1	none (no result: D2 antag, D2 ag-2, D2 PAM-2)
COc1ccccc1CNS(=O)(=O)c1c(C(=O)N2CCCC2)c(C)n(C)c1C	none
N#Cc1c(/N=C/C=C/c2ccccc2)sc2c1CCCC2	D2 ag-2 inconclusive, D2 PAM-1 31
O=C1c2ccccc2S(=O)(=O)c2cc(C(=O)N(c3ccccn3)c3ccccn3)ccc21	D2 ag-1 36.8, D2 PAM-2 inconclusive
Cc1ccc(C)c(CSc2cn(CCNC(=O)c3cccs3)c3ccccc23)c1	none (no result: D2 antag, D2 ag-2, D2 PAM-2)
COC(=O)c1[nH]c2cccc(C)c2c1NC(=O)CN1CCN(c2ccccc2OC)CC1	D2 antag 54, D2 ag-1 39
O=C(Cn1nc(-c2ccccc2)ccc1=O)NCCN1CCN(c2cccc(Cl)c2)CC1	D2 antag 63.6
COc1cc(=O)[nH]c(SC(C)C(=O)Nc2ccc3ccccc3c2)n1 (stereo not given)	D2 PAM-1 37.1 (no result: D2 antag, D2 ag-1)
COc1cc(Cl)c(CN2CCCC(CO)(Cc3ccccc3F)C2)cc1OC (stereo not given)	none
N=c1c(C(=O)NCC2CCCO2)cc2c(=O)n3ccccc3nc2n1Cc1ccc(Cl)cc1 (stereo not given)	D2 antag 55
OC(COc1ccccc1Cl)CN1CCN(CC(O)COc2ccccc2Cl)CC1 (stereo not given)	D2 antag 70
Cc1cc(OCc2cc(C(=O)N3CCN(C)C(=O)[C@@H]3C)no2)cc(C)c1Cl	D2 PAM-1 30.4
COc1ccc(OCCCC(=O)NCC(C)C)cc1	D2 antag 30.6
O=C(CSc1nc2c([nH]c3ccccc32)c(=O)n1-c1cccc(Cl)c1)NCc1ccccc1	none (no result: D2 antag, D2 ag-2, D2 PAM-2)
CCCOc1ccc(CNC(=O)C2CCCN(c3nc4c(C)cc(C)cc4s3)C2)cc1 (stereo not given)	none (no result: D2 antag, D2 ag-1, D2 ag-2, D2 PAM-2)
O=C(NC1CCN(Cc2ccccc2)CC1)c1ccc(S(=O)(=O)NCc2ccco2)cc1	D2 antag 35.6
COc1cc(OC)cc(C(=O)NC(=S)N2CCCCC2c2cccnc2)c1 (stereo not given)	D2 antag 41
COc1ccc2ccccc2c1-c1sc(Nc2ccccc2)n[n+]1-c1ccc(F)cc1	D2 antag 32
Cc1ccc2nc(N3C(=O)C(O)=C(C(=O)c4ccc(C)o4)C3c3ccco3)sc2c1 (stereo not given)	D2 antag 31
NC(=O)c1ccc(C(F)(F)F)n(Cc2cccc(Cl)c2)c1=O	D2 antag 32
Cc1ccc(CO/N=C\Cc2snc(Sc3ncc(C(F)(F)F)cc3Cl)c2C#N)cc1	D2 antag 33
COc1ccc(OC)c(-n2c(-c3cccc(O)c3)n[nH]c2=S)c1	D2 PAM-1 36
CN1CCN(C(c2cccc(Cl)c2)c2ccccc2Cl)CC1 (stereo not given)	D2 antag 82.6
CC(NC(=O)c1ccccc1Cl)c1nnc(SCC(=O)Nc2ccc(C(=O)O)cc2)n1C (stereo not given)	D2 antag 30
Cc1ccc(S(=O)(=O)CC(=O)N2CCN(c3nc4c(F)cccc4s3)CC2)cc1	none (no result: D2 antag, D2 ag-2, D2 PAM-2)
O=C(Oc1ccccc1F)c1ccc2c(=O)n3c(nc2c1)CCC3	D2 antag 31.8
